Screening results (PubChem BioAssay)
Pf growth 96h = P. falciparum growth inhibition at 96 hours | 6.9% of 320,000 active | P. falciparum luciferase reporter growth, 96 h | AID 504834 | Potency, µM (series often up to 28.7 µM), actives largely listed as inhibitors
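Infected RBCs, 2% Hct / 0.05% parasitemia final; luciferase-reporter P. falciparum; cpd 96 h, 37 C, 5% CO2; luciferase detection reagent; luminescence.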
HCMV inh = blocks human cytomegalovirus replication; HFF cells, HCMV-luciferase reporter, 72 h; stronger effect = lower value; activity change, negative = inhibition, % at 57.5 µM; 4.5% of 410,000 active; AID 1259415; in the data active = activity change below about -60%; inconclusive = no clear call, values can overlap the other calls; inactive = above about -39%
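Two compound doses tested in HFFs infected with HCMV-luciferase, MOI 1 PFU/cell, 72 h at 37C. Lysate luminescence read with OneGlo; data normalized against buffer-only and 10uM Salinomycin inhibitor controls.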
Pf growth 48h = inhibits P. falciparum growth in the first generation, 48 h; P. falciparum luciferase growth in erythrocytes, 48 h; Potency, µM (highest dose often 28.7 µM), most hits filed as inhibitors; 5.9% of 310,000 active
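Erythrocytes infected with P. falciparum carrying an integrated firefly luciferase reporter (2% hematocrit, 0.1% parasitemia final) were exposed to compounds in RPMI 1640 with 0.5% Albumax at 37 C, 5% CO2. Growth inhibition was scored as reduced luminescence.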
HCV inhibitor = inhibitors of hepatitis C virus infection | Huh7.5.1 HCVcc-Cre infection, luciferase reporter, 44 h | Potency, µM (titrated, usually from 41.8 µM), most hits filed as inhibitors | 3.4% of 340,000 active | AID 651820
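1,000 cells/well; 4 h culture; + compound; + HCVcc-Cre (~0.5 moi); 44 h; luciferase substrate, RT 15 min; read 15 sec.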
Sm TGR block = S. mansoni TGR enzyme inhibition; 3% of 360,000 active; purified TGR, DTNB reduction, TNB absorbance 405 nm; Potency, µM (doses to about 114 µM), usual class: inhibitors; Q962Y6; also: nearly all actives have a fitted effect of over 60% in size
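TGR 20 nM + NADPH 100 uM (dispensed conc.), cpd preinc 15 min RT; start with NADPH (500 uM addition) then DTNB (15 mM addition). Kinetic TNB absorbance, 405 nm filter. Four-parameter Hill fit across titration.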
SARS PLpro yeast = inhibitors of SARS-CoV papain-like protease in yeast; S. cerevisiae expressing SARS-CoV PLpro, growth rescue; Potency, µM (series often up to 32.9 µM), usual class: activators; 0.19% of 330,000 active; AID 485353; calls by dose curve; also: nearly all actives have a fitted effect of over 55% in size
Large screens that a line does not name were inactive. An excerpt weighted towards active compounds, which were near 15% of everything screened. Unless noted, calls follow the shape of the dose curve; as a rule, active = well fitted curve in the direction sought with a large enough effect; inconclusive = small, poorly fitted or top-dose-only effect, or another doubt; inactive = no such curve, though single readings can be large; an effect the other way counts as inactive or inconclusive.

CCCCN(C(=O)c1cccc(S(=O)(=O)N(C)c2ccc(C)cc2)c1)c1c(N)n(CCCC)c(=O)[nH]c1=O	Pf growth 96h inconclusive, Pf growth 48h 0.37µM, HCV inhibitor inconclusive
O=C(c1cn(Cc2ccccc2)nc1-c1ccccc1)N1CCN(c2ccccn2)CC1	Pf growth 96h inconclusive, Pf growth 48h 15µM, HCV inhibitor inconclusive
COc1ccc(CSc2nc3ccncc3n2CC(=O)Nc2ccc(C)c(F)c2)cc1	none (no result: Pf growth 96h, Pf growth 48h, HCV inhibitor, SARS PLpro yeast)
COc1cc2cc(C(c3nnnn3C3CCCCC3)N(C)C3CCCCC3)c(=O)[nH]c2cc1OC (stereo unspecified)	Pf growth 48h 5.9µM, HCV inhibitor inconclusive, Sm TGR block inconclusive (no result: HCMV inh)
CCOc1ccc(NC(=O)C2CCN(S(C)(=O)=O)CC2)cc1	Pf growth 96h 11.7µM
O=C(Cn1cncn1)c1ccc(F)cc1F	none
COc1ccc(NC(=O)CSc2nnc(-c3ccco3)n2C)cc1	Pf growth 96h 6.6µM
CCOc1ccc(C2C(C#N)=C(N)SC(N)=C2C#N)cc1OCC	Pf growth 48h inconclusive
Cn1c(Cn2c(=O)sc3ccccc32)nnc1SCC(=O)Nc1ccc(Cl)cc1	Pf growth 96h 10.4µM, SARS PLpro yeast inconclusive
CCOC(=O)[C@]12CCC=C1N(Cc1ccccc1)C(=O)[C@H](CC(=O)NCc1cccs1)C2	none (no result: Pf growth 96h, Pf growth 48h, HCV inhibitor, Sm TGR block, SARS PLpro yeast)
CCOCCCNC(=S)N1C2CCC1CC(NC(=O)NC13CC4CC(CC(C4)C1)C3)C2 (stereo unspecified)	Pf growth 96h 3.7µM, Pf growth 48h 4.7µM
COc1cccc(OCc2cc(C(=O)N3CCC(C(O)C(C)C)CC3)no2)c1 (stereo unspecified)	Pf growth 96h inconclusive, Pf growth 48h inconclusive
CC1(C(=O)NC2CCCCC2)Cc2ccccc2C(=O)N1Cc1ccccc1Cl (stereo unspecified)	none (no result: Pf growth 96h, Pf growth 48h, HCV inhibitor, SARS PLpro yeast)
CCOC(=O)CSc1nnc(NC(=O)CN2CCCCC2)s1	Pf growth 48h inconclusive
CCOC(=O)c1ccccc1NC(=O)c1ccccc1N(C)S(C)(=O)=O	Sm TGR block inconclusive (no result: SARS PLpro yeast)
CCn1cc(/C=N/N=C2\CCC3C4CCc5cc(O)ccc5C4CC[C@]23C)c(C)n1 (stereo partly specified)	Pf growth 96h 1.65µM (no result: Pf growth 48h)
CCOC(=O)COc1cc(Br)c(/C=N/Nc2ccccc2)cc1OC	Pf growth 96h 10µM, Pf growth 48h 8.3µM
CCn1c(=O)[nH]c2cc(C(=O)N3CCN(c4ccccc4)CC3)ccc2c1=O	none (no result: Pf growth 96h)
CCOc1ccc(NC(=O)C2CCCN(S(=O)(=O)c3ccc4c(c3)CCCN4C(C)=O)C2)cc1 (stereo unspecified)	Pf growth 96h inconclusive, Pf growth 48h 11.7µM, HCV inhibitor inconclusive
CCOC(=O)N1CCN(C(=O)c2ccc(Cn3c(=S)[nH]c4cc(OCC)c(OCC)cc4c3=O)cc2)CC1	Pf growth 48h inconclusive, HCV inhibitor inconclusive
COc1cc(NC(=O)CSc2nnc(NC(C)C)s2)cc(OC)c1OC	Pf growth 48h inconclusive
Cc1ccccc1NC(=O)CCc1c(C)nc2c(c1C)c(=O)n(C)c(=O)n2C	none (no result: Pf growth 96h, Pf growth 48h, HCV inhibitor, SARS PLpro yeast)
CCOC(=O)CNC(=O)N1CCc2cc(S(=O)(=O)N3CCC(C)CC3)ccc21	none (no result: Pf growth 96h, Pf growth 48h, HCV inhibitor, SARS PLpro yeast)
CCOc1cc(-c2ccccc2)nc2c1CN(S(=O)(=O)c1ccc(C)cc1)C(c1cccc(Cl)c1)C2 (stereo unspecified)	none (no result: Pf growth 96h, Pf growth 48h, HCV inhibitor, Sm TGR block, SARS PLpro yeast)
CC(=NNC(=S)N1CC2CCC(CC2)C1)c1ccccn1	HCMV inh -100 (no result: Pf growth 96h, Pf growth 48h, HCV inhibitor, Sm TGR block, SARS PLpro yeast)
Cc1cc(C)n2cc(CSCc3ccco3)nc2n1	Sm TGR block 40µM
COc1ccc(CN2CCC(C(=O)Nc3ccc(Oc4ccccc4)nc3)CC2)cc1F	Pf growth 96h inconclusive, HCMV inh -70.1, Pf growth 48h inconclusive, HCV inhibitor 2.51µM
CCOC(=O)C1=C(N)OC2=C(C(=O)CC(C)(C)C2)C1c1ccc(C)s1 (stereo unspecified)	none
